Hits are enriched below; roughly 19% of the tested compounds scored in any of these assays.
IL-1B inflam inh = inflammasome signaling inhibition, IL-1 beta readout; THP-1 LPS/ATP IL-1B secretion, AlphaLISA, 16 h; active compounds read low; activity change, % at 57.5 µM; actives 4.7% (n = 360,000); in the data active = activity change below about -50%; inconclusive = mostly about -30% to -49%
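Secreted IL-1B measured by AlphaLISA bead assay after 16 h compound exposure of THP-1 cells; compounds (final up to 57.5 uM) added 1 h before LPS (250 ng/mL) and ATP (1.25 mM) stimulation; lower signal means less secretion.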
DT40 TDP1 CPT = growth inhibition of DT40 Tdp1-/-;hTDP1 cells with camptothecin (screen for TDP1 inhibitors). chicken DT40 Tdp1-/-;hTDP1 cells + 20 nM CPT, ATP luminescence, 48 h. Potency, µM (titrated, usually from 46.2 µM), inactives show top-dose activity change, negative = growth inhibition, actives largely listed as inhibitors. actives 12% (n = 420,000). AID 686979; note: potency is the fitted concentration of half-maximal effect; nearly all actives have a fitted effect of over 55% in size
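Cell growth measured by CellTiter-Glo luminescence after a minimum 48 h, 37 C compound exposure with 20 nM CPT in Tdp1-knockout DT40 cells stably expressing hTDP1, seeded 400/well; qHTS titration format.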
HT1080 IDH1KD tx = toxicity to HT-1080 IDH1 knockdown cells (counter line); Potency, µM (doses to about 46.1 µM), inactives show top-dose activity, negative = toxicity, usual class: cytotoxic; actives 2% (n = 360,000); AID 686971; HT-1080 IDH1 knockdown viability, ATP luminescence, 48 h;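 note: potency is the fitted concentration of half-maximal effect; 0% = DMSO wells and -100% = cell-free medium wells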
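In this qHTS, HT-1080 cells depleted of IDH1 are exposed for 48 h at 37 °C to compound titrations. Toxicity is scored from CellTiter-Glo luminescence, with DMSO as full viability and medium alone as none.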
TDP1 cell noCPT = qHTS for Inhibitors of human tyrosyl-DNA phosphodiesterase 1 (TDP1): qHTS in cells in absence of CPT. DT40 Tdp1-/- hTDP1 cells, no CPT, ATP luminescence, 48 h. Potency, µM (titrated, usually from 46.2 µM), for the others: at the highest dose activity change, negative = growth inhibition, usual class: inhibitors. actives 15% (n = 420,000). AID 686978, 2013; note: potency is the fitted concentration of half-maximal effect; nearly all actives have a fitted effect of over 55% in size
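Chicken DT40 Tdp1-/- cells complemented with human TDP1, screened without camptothecin (DMSO vehicle only), 400 cells/well. Compounds pin-transferred, cells incubated at 37 °C for at least 48 hr. Growth read as ATP-dependent luminescence (CellTiter-Glo, 30 min at RT).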
HT1080NT lethal = kills 2HG-producing HT-1080-NT fibrosarcoma cells | Potency, µM (doses to about 46.1 µM), inactives show top-dose activity, negative = less viability, most hits filed as cytotoxic | HT-1080-NT fibrosarcoma viability, CellTiter-Glo ATP luminescence, 48 h | actives 1.6% (n = 360,000);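 note: NT is the 2HG producing partner of a matched IDH1 knockdown line; potency is the fitted concentration of half-maximal effect; 0% = DMSO-treated cells and -100% = media-only wells without cells; nearly all actives have a fitted effect of over 55% in size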
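Fibrosarcoma NT cells, 750 per well in 5% FBS RPMI, were exposed to compound for 48 hours. Viability: CellTiter-Glo luminescence.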
* marks the source's active call; other numbers are inactive results; ? = inconclusive; . = no result shown. Unless noted, calls come from the whole dose curve; as a rule, active = well fitted curve in the direction sought with a large enough effect; inconclusive = small, poorly fitted or top-dose-only effect, or another doubt; inactive = no such curve, though single readings can be large; an effect the other way counts as inactive or inconclusive. Unless noted, % is set by controls: 0 for no effect and ±100 for the full control effect.

SMILES	IL-1B inflam inh	DT40 TDP1 CPT	HT1080 IDH1KD tx	TDP1 cell noCPT	HT1080NT lethal
Cc1ccc(S(=O)(=O)Nc2ccc(N(C)C)cc2)cc1	-21	-24%	-3%	?	-7%
CCCN(CCO)Cc1ccc(F)c(Br)c1	-10	-18%	-1%	-9%	5%
Cc1cccc(C(C)n2nnc3ccccc32)c1O (configuration not stated)	32	23µM*	-1%	?	-17%
COc1ccc(Cn2c(=O)[nH]c3cc(C(=O)NC4CCN(Cc5ccccc5)CC4)ccc32)cc1	?	?	-26%	?	-17%
CC(=O)Cn1c(CN2CCN(C(=O)c3ccco3)CC2)nc2c1c(=O)n(C)c(=O)n2C	0	-26%	-1%	-8%	20%
COc1ccc(C2=NN(C(=O)CSc3nccn3C)C(c3ccco3)C2)cc1 (configuration not stated)	-26	18µM*	-3%	?	-8%
CC(=O)Nc1nc2c(s1)CCc1ccccc1-2	7	26%	3%	1%	8%
Cc1ccc(S(=O)(=O)N2CCCCC2)cc1NC(=O)CSc1nc(N)cc(=O)[nH]1	3	2%	5%	-16%	0%
COc1cccc(CN2CCC2(C)C(=O)Nc2cccc(Oc3ccccc3)c2)c1OC (configuration not stated)	-21	23µM*	?	21µM*	-28%
O=c1c(Cl)c(Nc2cccc(Cl)c2)cnn1-c1nc2ccccc2s1	-29	-39%	5%	?	-5%
CCOC(=O)C1(CCOc2ccccc2)CCN(Cc2ccc(O)c(OC)c2)CC1	-28	?	-23%	18µM*	-29%
CCCc1ccc2oc(C(=O)N(C)Cc3cnccn3)c(C)c2c1	12	?	12%	?	15%
CC(C)Sc1cc(N2CCOCC2)nc(-c2ccccc2)n1	?	23µM*	-22%	16µM*	-13%
COc1ccc(/C=N/N2CCOCC2)cc1Cn1nc(C)c([N+](=O)[O-])c1C	0	-20%	-6%	?	-4%
Cc1cc(C)cc(NC(=O)[C@H]2O[C@@H]3OC(C)(C)O[C@@H]3[C@H]3OC(C)(C)O[C@H]32)c1	.	-8%	.	?	.
O=C(/C=C/Nc1ccc(S(=O)(=O)Nc2ncccn2)cc1)c1ccc2ccccc2c1	1	-7%	20%	-13%	-1%
Cc1ccc(S(=O)(=O)c2nc(S(C)(=O)=O)sc2N(C)Cc2ccccc2)cc1	.	?	.	21µM*	.
CCn1c(COC(=O)CNC(=O)c2ccccc2F)nc2cc(S(=O)(=O)N(C)C)ccc21	5	-13%	3%	22%	6%
Cc1ccccc1Cc1c(C)nc2c(C(=O)N3CCN(Cc4ccc5c(c4)OCO5)CC3)cnn2c1C	?	?	?	18µM*	-4%
C/C(=N\O)C(=O)C(CN1CCCCC1)CN1CCCCC1	-30	2.9µM*	0%	2.6µM*	1%
CC(C)[C@H](NC(=O)c1cccc(S(=O)(=O)N2CCOCC2)c1)C(=O)OCC(=O)Nc1cccc(Br)c1	50	-27%	0%	-27%	-1%
COc1ccc(-c2cc(C(=O)Nc3nc4ccccc4s3)c3ccccc3n2)cc1OC	-15	15µM*	-26%	?	-21%
CC(=O)c1ccc(NS(=O)(=O)c2ccc(C(C)(C)C)cc2)cc1	0	?	-7%	?	4%
CC(C)C[C@H](NC(=O)c1nc[nH]c1C(=O)NC1CCN(C(=O)OC(C)(C)C)CC1)C(=O)OC(C)(C)C	-4	?	?	18µM*	?
CCn1c(N2CCN(C(=S)NCCc3ccccc3)CC2)nc2ccccc21	?	?	10%	26µM*	-8%
SMILES	IL-1B inflam inh	DT40 TDP1 CPT	HT1080 IDH1KD tx	TDP1 cell noCPT	HT1080NT lethal
Cc1ccc(S(C)(=O)=O)cc1C(=O)OCC(=O)N(Cc1ccccc1)Cc1ccccc1	-3	21µM*	-4%	16µM*	-12%
Cc1nc(N2CCCC2)ncc1C(=O)N1CCN(c2ccccc2F)CC1	.	-15%	.	-6%	.
Oc1ccc(-c2nccc(-c3cccs3)n2)cc1	-7	?	?	?	?
COc1cccc2[nH]c3c(Cl)ncnc3c12	.	-20%	-3%	?	2%
O=C(Nc1ccc(F)c(Cl)c1)C1CCCN(C2=NS(=O)(=O)c3ccccc32)C1 (configuration not stated)	-19	?	-12%	?	-12%
COc1ccc(S(=O)(=O)N(CC(=O)Nc2cccnc2)c2ccc(Cl)cc2)cc1	.	3%	.	-25%	.
O=C(COc1ccccc1C(=O)Nc1ccccc1)Nc1cccc([N+](=O)[O-])c1	.	13µM*	.	?	.
Cc1ccccc1S(=O)(=O)Cc1ccc(C(=O)NCCN(C)Cc2ccccc2)o1	7	-28%	21%	-6%	6%
COc1cc(C2CC(=O)Oc3c2c(=O)n(C)c2ccccc32)cc(OC)c1OC (configuration not stated)	-5	?	8%	-25%	3%
CC1=CC2=NC(=O)/C(=C\c3cc(C)n(-c4ccccc4)c3C)C(=N)N2O1	10	2%	4%	-23%	11%
CCN(CC)c1ccc(C(=O)N2CCN(Cc3ccccc3)CC2)cc1	-18	?	-2%	?	0%
Cc1ccccc1CSCC(=O)NCc1ccco1	-23	?	1%	?	0%
COc1ccc([C@H]2CC(=O)C=C(c3ccc(-c4ccccc4)cc3)C2)cc1OC	27	-14%	8%	-21%	-5%
COC(=O)c1ccc2nc(-c3ccc(OC)c(OC)c3)c(Cc3cccc(F)c3)n2c1	18	12µM*	?	13µM*	-25%
O=C1CCC(C(=O)N2CCCC(N3CCN(c4cccc(C(F)(F)F)c4)CC3)C2)=NN1 (configuration not stated)	13	-1%	16%	23%	4%
CC(C)CNC(=O)NC(=O)CSc1nc2ccccc2n1CC(C)C	-9	?	-17%	23µM*	-16%
CN(C(=O)CSc1nncc2ccccc12)c1ccccc1	-87*	-2%	-4%	-29%	-7%
NC(=O)c1ccc(C(=O)N/N=C/c2cccc(Oc3ccccc3)c2)cc1	-4	1%	4%	4%	4%

Screening results as filed in PubChem BioAssay.
